Screens (PubChem)
Hits are enriched below; roughly 10% of the tested compounds scored in any of these assays.
hNpr1 antagonist: blocks ANP-stimulated signaling of human Npr1 receptor; P16066; HEK293 hNpr1 GloSensor cGMP, ANP-stimulated luminescence; Potency, µM (series often up to 46.3 µM), for the others: at the top dose activity change, negative = inhibition, hits mostly inhibitors; hit rate 1.6% among 76,000; AID 1347048; calls by dose curve; further: on the % scale 0 is the no-effect control and ±100 the full control effect; nearly all actives have a fitted effect of over 60% in size
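HEK293 cells stably expressing human Npr1 and cGMP GloSensor pGS-40F, loaded 2 h with 2% GloSensor reagent, given compound 30 min at room temperature. Luminescence read before and 20 min after 0.1 nM hNppA.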
FLuc inh-1: inhibitors of firefly (Photinus pyralis) luciferase. hit rate 2.5% among 76,000. P08659. purified P. pyralis luciferase, luminescence, biochemical. Potency, µM (highest dose often 115 µM), usual class: inhibitors; further: on the % scale 0 is the no-effect control and ±100 the full control effect; nearly all actives have a fitted effect of over 65% in size
Target sequence (P08659 whole entry, looked up): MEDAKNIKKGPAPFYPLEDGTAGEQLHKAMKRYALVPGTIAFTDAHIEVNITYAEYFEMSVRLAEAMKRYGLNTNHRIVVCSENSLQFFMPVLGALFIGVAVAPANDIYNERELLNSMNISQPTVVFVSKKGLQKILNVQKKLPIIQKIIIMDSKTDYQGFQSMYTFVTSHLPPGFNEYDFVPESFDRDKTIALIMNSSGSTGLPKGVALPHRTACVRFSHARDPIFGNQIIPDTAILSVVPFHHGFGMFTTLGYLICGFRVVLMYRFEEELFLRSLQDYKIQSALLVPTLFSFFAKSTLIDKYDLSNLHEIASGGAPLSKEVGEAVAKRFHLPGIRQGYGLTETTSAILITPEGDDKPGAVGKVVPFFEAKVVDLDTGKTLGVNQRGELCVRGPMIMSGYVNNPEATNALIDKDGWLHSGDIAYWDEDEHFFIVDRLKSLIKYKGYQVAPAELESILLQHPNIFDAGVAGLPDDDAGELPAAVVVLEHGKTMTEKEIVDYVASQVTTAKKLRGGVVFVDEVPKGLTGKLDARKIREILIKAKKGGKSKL
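Purified 10nM P. pyralis luciferase with 10uM D-luciferin and 10uM ATP in 50mM Tris acetate pH 7.5, 10mM Mg acetate, 0.01% Tween-20, 0.05% BSA. qHTS titration; luminescence read by CCD imager.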
NIH3T3 tox: kills NIH 3T3 cells; NIH 3T3 viability, CellTiter-Glo ATP luminescence, 48-72 h; Potency, µM (titrated, usually from 96.7 µM), without a hit: top-dose activity change, negative = cytotoxicity, usual class: inhibitors; hit rate 4.3% among 94,000; AID 1345082; further: on the % scale 0 is the no-effect control and ±100 the full control effect; nearly all actives have a fitted effect of over 55% in size
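ATP-dependent luminescence (CellTiter-Glo) served as the viability signal for NIH 3T3 cells treated with compound for 48 or 72 hr at 37 °C.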
HEK cytotox: kills HEK 293 cells; HEK 293 viability, ATP luminescence (CellTiter-Glo), 48-72 h; Potency, µM (top dose mostly 115 µM), without a hit: at the top dose activity change, negative = cytotoxicity, hits mostly inhibitors; hit rate 6.6% among 94,000; further: on the % scale 0 is the no-effect control and ±100 the full control effect; nearly all actives have a fitted effect of over 60% in size
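Viability of HEK 293 cells, plated at 250 cells/well, was judged by cellular ATP after compound treatment for 48 or 72 hr. Luminescence was imaged 10 min after CellTiter-Glo addition at room temperature.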
GPT2 inh: GPT2 alanine aminotransferase inhibition | hit rate 0.25% among 100,000 | Q8TD30 | Recombinant GPT2, coupled pyruvate oxidase/HRP Amplex Red fluorescence | AID 1671188 | Potency, µM (doses to about 57.7 µM), without a hit: at the highest dose activity change, negative = inhibition, usual class: inhibitors; further: on the % scale 0 is the no-effect control and ±100 the full control effect; nearly all actives have a fitted effect of over 60% in size
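GPT2 10ng/uL, a-KG 250uM, L-Ala 2mM, HEPES pH7.5 + 0.0001% Tween; 30 min RT. Then Amplex mix (PO/HRP/ThPP), 30 min RT dark, fluorescence. AOA 50uM used as positive control.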
FLuc SDR no ATP: firefly luciferase binding stabilization, ATP absent; shares compounds with FLuc inh-1; Purified FLuc-C-HiBiT, Nano-Glo HiBiT luminescence, no ATP; Potency, µM (series often up to 32.7 µM), without a hit: at the highest dose activation (signal gain), usual class: activators; hit rate 7.8% among 1,300; AID 1963318; further: nearly all actives have a fitted effect of over 55% in size
FLuc SDR ATP: stabilizes firefly luciferase with ATP present | hit rate 8.7% among 1,300 | Potency, µM (series often up to 32.7 µM), inactives show at the highest dose activation (gain of signal), usual class: activators | purified FLuc-C-HiBiT + ATP, HiBiT complementation luminescence | shares compounds with FLuc inh-1;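 further: signal reports ligand binding via conformational change of the enzyme rather than luciferase catalysis; % of control where 0% means no effect; nearly all actives have a fitted effect of over 55% in size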
FLuc inh-2: firefly luciferase enzyme inhibition. shares compounds with FLuc inh-1. purified FLuc-C-HiBiT enzyme, luciferin luminescence. Potency, µM (top dose mostly 32.7 µM), for inactives: at the highest dose activity change, negative = inhibition, actives largely listed as inhibitors. hit rate 42% among 1,300; further: on the % scale 0 is the no-effect control and ±100 the full control effect; nearly all actives have a fitted effect of over 70% in size
Starred values were filed as active, the others as inactive; i = inactive; ? = inconclusive; . = not tested or not shown; [ ] = dose if it differs, or a comment. Unless noted, the call rests on the fitted dose curve; in most records, active means well fitted curve in the direction sought with a large enough effect; inconclusive means small, poorly fitted or top-dose-only effect, or another doubt; inactive means no such curve, though single readings can be large; an effect the other way counts as inactive or inconclusive. Potency means the concentration at half of the fitted maximal effect.

SMILES | hNpr1 antagonist | FLuc inh-1 | NIH3T3 tox | HEK cytotox | GPT2 inh | FLuc SDR no ATP | FLuc SDR ATP | FLuc inh-2
c1ccc2cc(-c3nc(C4CCOC4)no3)ncc2c1 (stereo unspecified) | ? | 2.5µM* | -29% | 1% | -33% | 15% | ? | ?
O=C(c1ccc(F)cc1)N1CC(Oc2ccc(-c3nc(-c4ccccc4)no3)cc2)C1 | -11% | i | -13% | ? | i | . | . | .
COCCc1nncn1C1CCN(C(=O)c2ccc(Br)cc2)CC1 | 1% | i | i | 6% | -7% | . | . | .
Oc1cc(-c2nc3ccccc3s2)cc2c1OCCN(Cc1ncccn1)C2 | 3% | ? | -37% | ? | i | 13% | 11% | -15%
O=C(NCC1CC1)c1cn2cc(-c3ccc(C(F)(F)F)cc3)sc2n1 | . | . | ? | ? | 1% | . | . | .
COc1ccc(-c2noc(-c3ccc(N4CCN(C)CC4)c([N+](=O)[O-])c3)n2)cc1 | . | . | . | . | . | 21% | 13% | ?
CCOc1ccccc1CN1CCC2(CCN(C(=O)Cc3cccc(Cl)c3)CC2)Oc2ccccc21 | -1% | i | -12% | -18% | i | . | . | .
O=C(NC1CCCCC1)c1cn2cc(-c3cccnc3)sc2n1 | . | . | ? | ? | -5%[88.5 µM] | . | . | .
CN(C(=O)OC(C)(C)C)c1ccc(-c2nc3ccccc3s2)cc1 | . | . | . | . | . | 1.4µM* | 0.35µM* | 0.099µM*
CC(=O)NCCNC(=O)c1ccc2c(=O)n(CCc3ccccc3)c(=O)[nH]c2c1 | . | . | . | . | . | 10% | 14% | ?
Cc1ccc(C(=O)NCCn2cccc2-c2nc(-c3ccc4c(c3)OCO4)no2)cn1 | -25% | 13µM* | ? | 28µM* | i | 26% | 17% | ?
COCC(=O)N1CCC(N2C(=O)c3c(c(C)nn3-c3ccccc3)C2C2CC2)C1 (stereo unspecified) | . | . | ? | -20% | . | . | . | .
COC[C@@H]1[C@H](C(=O)NCc2ccc(C)o2)CCCN1C | . | . | ? | -15% | -3% | . | . | .
Cc1nc2cc(-c3cccc(F)c3)nn2c(C)c1CCC(=O)NC1CCCCC1 | . | . | . | . | . | 12% | ? | ?
COc1ccccc1CN1CCc2nc(C(=O)Nc3ccccc3)oc2CC1 | ? | 4.5µM* | ? | ? | 3%[88.5 µM] | 17%[49.3 µM] | 14%[49.3 µM] | ?
CS(=O)(=O)c1ccc(-c2cnc([C@@H]3COCCN3Cc3ccncc3)[nH]2)cc1 | -2%[70.6 µM] | i | -1%[174 µM] | 4%[172 µM] | i | . | . | .
CC(CCc1ccc(O)cc1)N1CCOc2c(O)cc(-c3nc4ccccc4s3)cc2C1 (stereo unspecified) | . | . | . | . | . | 14% | 12% | -8%
Cc1noc(C)c1CC(=O)N1CCOc2c(cc(-c3nc4ccccc4s3)cc2OC2CCOC2)C1 (stereo unspecified) | . | . | . | . | . | 12% | 12% | -4%
CCn1ccnc1CN1CCCC(CNC(=O)c2ccc(-c3ccccc3)cc2)C1 (stereo unspecified) | -7% | i | ? | ? | i | . | . | .
CCCCCc1nn2cc(-c3ccccc3)nc2s1 | . | . | . | . | . | ? | ? | 0.62µM*
Fc1cccc(Nc2nc(-c3ccccc3)no2)c1 | ? | 3.2µM* | ? | ? | 3% | 22% | 19% | 7µM*
Cc1cccc(OCCc2noc(C3CN(C(=O)Nc4ccc5c(c4)OCCO5)C3)n2)c1 | ? | 3.5µM* | ? | ? | 1% | ? | 20% | 7µM*
CC(C)Oc1ccc(C(=O)Nc2ccc(-c3nc4ccccc4s3)cc2)cc1 | . | . | . | . | . | 18% | 10% | 4%
Cc1ccc2oc(C(=O)Nc3cccc(-c4nc5ccccc5s4)c3)c(C)c2c1 | . | . | . | . | . | 16% | ? | ?
COc1ccc(C(=O)N2CCCC3(CNc4ncccc4[S+](=O)([O-])N3)C2)cc1 (stereo unspecified) | . | . | -15% | -2% | . | . | . | .
SMILES | hNpr1 antagonist | FLuc inh-1 | NIH3T3 tox | HEK cytotox | GPT2 inh | FLuc SDR no ATP | FLuc SDR ATP | FLuc inh-2
CCSc1ccccc1C(=O)Nc1ccc(-c2nc3ccccc3s2)c(O)c1 | . | . | . | . | . | 14% | 10% | -3%
Fc1ccccc1-c1n[nH]c2c1CN(Cc1cccn1-c1nccs1)CC2 | -11% | i | -34% | ? | i | . | . | .
c1ccc(Nc2cc3c(cn2)CN(Cc2ccn[nH]2)CCN3)cc1 | -21%[70.6 µM] | 7.9µM* | ? | ? | -4%[88.5 µM] | 28%[49.3 µM] | 16%[49.3 µM] | ?
O=C(C1CCN([S+](=O)([O-])c2cccs2)CC1)N1CCCC(c2nc3ccncc3[nH]2)C1 (stereo unspecified) | . | . | -26% | -9% | i | . | . | .
COc1ccc(-c2noc(Nc3ccc4c(c3)OCCO4)n2)cc1 | ? | 0.89µM* | 1% | -4% | i | ? | ? | 1.6µM*
OC1(CN2CCCN(c3nc4ccccc4s3)CC2)CNCCOC1 (stereo unspecified) | 2% | 13µM* | ? | ? | -9% | 17% | 14% | -7%
COC(=O)N1CCN(c2nccc(Nc3ccc(OC)cc3)n2)CC1 | . | . | ? | ? | i | . | . | .
CC(C)OC(=O)N1CCC(COc2cnc3c(ccn3CC(N)=O)c2)CC1 | 4%[70.6 µM] | ? | ? | ? | 4%[88.5 µM] | . | . | .
COc1ccccc1-c1noc(-c2ccc(N3CCN(C)CC3)c([N+](=O)[O-])c2)n1 | . | . | . | . | . | ? | ? | 5µM*
COc1cccc(-c2noc(Nc3ccc4c(c3)OCO4)n2)c1 | ? | 2µM* | ? | ? | i | 29% | ? | 6.2µM*
O=C(Nc1ccccc1)c1nc2c(o1)CCN(Cc1cccnc1)CC2 | 18µM* | 0.35µM* | ? | 79µM* | -10%[88.5 µM] | ? | ? | 5.7µM*
CCc1nc2c(c(-c3ccc(O)cc3)n1)CN(C(=O)Cc1ccc(F)cc1)CC2 | . | . | ? | -2% | 0% | . | . | .
c1ccc(-c2cnc3n[nH]c(-c4ccc5c(c4)OCO5)c3n2)cc1 | -21%[70.6 µM] | i | -15%[138 µM] | ? | -2%[88.5 µM] | . | . | .
